# Assay outcomes as filed in PubChem.
# tim23-1 inh – tim23-1 yeast growth inhibition | AID 463212 | S. cerevisiae tim23-1 growth, BacTiter-Glo luminescence, 24 h | inhibition, % at 20 µM | 1.3% of 330,000 active;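 active means growth inhibition of the mutant yeast at or above 50%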;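 further: temperature-sensitive mutant grown at 25 °C; plate controls were DMSO-treated mutant yeast for no effect and medium wells lacking yeast for full effect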
# tim10-1 inh – growth inhibitors of tim10-1 mutant yeast | S. cerevisiae tim10-1 ts strain growth, BacTiter-Glo, 24 h | inhibition, % at 20 µM | 2.2% of 330,000 active;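 active means inhibition of at least 40%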;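 further: mutant grown at 25 °C; 0% = DMSO wells with yeast and 100% = wells holding no yeast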
# PfHsp90 yeast 2 – reduces growth (ATP signal) of yeast expressing P. falciparum Hsp90 | S. cerevisiae expressing PfHsp90, BacTiter-Glo ATP, 48 h; yeast lacking PDR1 and PDR3 efflux regulators | inhibition, % at 9.4 µM | 0.32% of 310,000 active | AID 504621;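 active means every replicate shows inhibition above about 80%, whatever the replicate mean, limit read from the data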;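 further: 0% = DMSO neutral controls and 100% = 20 µM radicicol positive controls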
# SKKanGAS inh – blocks kanamycin growth of S. pyogenes SKKanGAS strain | BacTiter-Glo, 6 h | inhibition, % at 7.5 µM | 1.3% of 300,000 active | AID 1662;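 active means mean replicate score, as percent of positive control median, at least 50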;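 further: strain carries kanamycin resistance gene driven by streptokinase promoter and grows in 40 µg/ml kanamycin; loss of luminescence reflects streptokinase promoter inhibition or plain growth inhibition; 0% = median of DMSO wells and 100% = positive control at its reference dose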
# NALP3 yeast inh – inhibitors of NALP3 inflammasome in yeast. inhibition, % at 10 µM. Yeast reconstituted NLRP3/ASC/caspase-1, beta-gal luminescence, 24 h. AID 2825. 0.39% of 330,000 active;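 active means inhibition of 50% or more; inactive means inhibition below 50%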;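 further: plate controls were induced DMSO wells for no effect and uninduced yeast grown without galactose for full effect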
# TIM10 inh – inhibits growth of TIM10 yeast strain. S. cerevisiae TIM10 strain growth, BacTiter-Glo luminescence, 24 h. AID 463195. inhibition, % at 10 µM. 1.4% of 330,000 active;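 active means inhibition of 40% or more at the single tested concentration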;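 further: wild-type TIM10 isogenic control strain grown at permissive 25 °C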
# tim10 confirm – confirmation of TIM10 yeast growth inhibitors | S. cerevisiae tim10 strain growth, BacTiter-Glo luminescence, 24 h | 63% of 4,600 active | inhibition, % at 10 µM | AID 463215 | shares compounds with TIM10 inh;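 active means inhibition of yeast growth at or above a set limit in either of two replicates at 10 µM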;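 further: this counterscreen used the strain with wild-type TIM10; 0% = yeast with DMSO and 100% = medium wells lacking yeast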
# Starred values were filed as active, the others as inactive; / = no result shown. Rows were chosen to be rich in hits. Some 4.5% of all compounds tested hit in one or more screens of this group.
SMILES,tim23-1 inh,tim10-1 inh,PfHsp90 yeast 2,SKKanGAS inh,NALP3 yeast inh,TIM10 inh,tim10 confirm
N=c1sccn1CC(=O)Nc1cccc(Oc2ccccc2)c1,8,20,-3,2,10,18,/
COc1cc(NC(=O)CSc2cc(C)c3cc(C)cc(C)c3n2)c(C(=O)O)cc1OC,40,10,7,44,-9,45*,18*
O=C(NNC(=O)C12CC3CC(CC(C3)C1)C2)c1ccccc1[N+](=O)[O-],4,8,-40,0,7,-1,/
O=C(Nc1cccc2ccccc12)N1CCc2ccccc2C1,15,24,4,1,27,40*,-20
CCN(c1ccccc1)S(=O)(=O)c1ccc(Cl)c(NC(=O)COC(=O)c2cc(O)c3ccccc3c2O)c1,35,28,/,30,12,45*,32*
O=C(Cn1c2ccc(F)cc2c2nc3n(c(=O)c21)CCS3)Nc1ccccc1C(F)(F)F,1,36,-27,3,5,7,/
COc1ccc(-n2c(SCC(=O)Nc3cc(C)on3)nc3c([nH]c4ccccc43)c2=O)cc1OC,5,15,-7,9,-10,14,/
CCCC(=O)NC(=S)Nc1cccc(C(C)=O)c1,15,26,7,6,21,11,/
CC1=C(O)C(=O)OC1c1c(Cl)cccc1Cl (configuration not stated),3,-1,-23,4,0,12,/
CC(=O)c1ccc(-c2ccc(C(=O)N(C)c3c(N)n(Cc4ccccc4)c(=O)[nH]c3=O)o2)cc1,13,4,/,21,7,-7,/
Cc1ccc(N(CC(=O)Nc2ccc(F)c(Cl)c2)S(=O)(=O)c2c(C)noc2C)cc1,18,38,-8,23,-22,64*,61*
COc1ccc(C(=O)COC(=O)C2CCCN2C(=O)C23CC4CC(CC(C4)C2)C3)cc1 (configuration not stated),34,29,-21,/,8,44*,33*
Cc1noc(C)c1COc1ccc(C(=O)OCc2nnc(-c3ccc(Cl)cc3)o2)cc1,10,32,-77,12,14,43*,37*
CCOc1ccc(C(=O)N2CCN(c3cccc(Cl)c3)CC2)cc1,35,14,7,15,8,4,/
COc1cc(C2=NOC(C(=O)N3CCCCCC3)C2)cc(OC)c1OC (configuration not stated),15,-8,-5,-1,14,5,/
O=C(CCN1N=C(c2ccccc2)CCC1=O)NCCCN1CCOCC1,16,10,6,16,3,-1,/
CSc1ccc(C(=S)N2CCCC2)cc1,-8,-2,11,-4,14,59*,3
Cc1nn2c(-c3ccco3)nnc2c2ccccc12,43,36,/,4,12,62*,48*
COc1cc(OC)cc(-c2nc3ccccc3c(=O)o2)c1,2,6,1,-2,17,1,/
Cc1ccc(/C=N/NC(=O)NN(C)c2ncc(C(F)(F)F)cc2Cl)cc1,19,29,/,4,25,41*,45*
Cc1ccccc1Oc1nc2c(C)cccn2c(=O)c1/C=C(\C#N)C(=O)NC1CCS(=O)(=O)C1 (configuration not stated),17,18,6,-2,3,41*,16
CCN1CCN(c2nc3c(C)cccn3c(=O)c2C=C(C#N)C#N)CC1,-49,-1,-5,-2,1,-33,/
Cn1c(=O)n(CC(=O)NCC2CCCO2)c(=O)c2c3c(sc21)CCCC3 (configuration not stated),-5,1,-27,0,4,-3,/
COc1cc(/C=C/c2cc[n+](C)cc2)ccc1OCC(=O)Nc1ccc(Cl)c(Cl)c1,22,4,-2,60*,3,42*,16
Nc1nonc1C(=O)NCCN=Cc1cc(Cc2ccccc2)cc(Br)c1O,-56,13,123*,52*,18,51*,67*
Cc1sc2ncnc(N3CCC(C(=O)Nc4ccc(Br)cc4Br)CC3)c2c1C,18,14,0,3,22,4,/
Cc1ccc(NC(=O)C(=O)Nc2ccc(C)cn2)nc1,5,-13,-9,2,13,9,/
CCOc1ccc(NC(=O)c2ccccc2OCC(=O)c2ccccc2)cc1,11,33,3,40,20,45*,28
CC(C)CC(=O)NC(=S)Nc1nc(-c2cccc3ccccc23)cs1,15,36,-4,26,19,47*,-19
